Experimental data: PubChem BioAssay AID1671190 (National Center for Advancing Translational Sciences (NCATS), 2021)
Hit rate of the full screen: of about 580,000 compounds, about 6,100 (1.1%) were called active. Not shown: some 15% with an inconclusive outcome. Calls come from the whole dose curve; as a rule, active = well fitted inhibition curve with a large enough effect; inconclusive = small, poorly fitted or top-dose-only effect, or another doubt; inactive = no such curve, though single readings can be large or run the other way. Only a selection was taken, and actives are over-represented in it overall.

target: Polyunsaturated fatty acid lipoxygenase ALOX12 (Homo sapiens) (UniProt P18054); assay: Primary qHTS assay for inhibitors of human arachidonate 12S-lipoxygenase (ALOX12): Round 2; conditions: purified 12hLO, xylenol orange hydroperoxide absorbance; series mostly up to 108 µM; activity change, negative = inhibition: at the top concentration
Sequence (P18054 whole entry, looked up): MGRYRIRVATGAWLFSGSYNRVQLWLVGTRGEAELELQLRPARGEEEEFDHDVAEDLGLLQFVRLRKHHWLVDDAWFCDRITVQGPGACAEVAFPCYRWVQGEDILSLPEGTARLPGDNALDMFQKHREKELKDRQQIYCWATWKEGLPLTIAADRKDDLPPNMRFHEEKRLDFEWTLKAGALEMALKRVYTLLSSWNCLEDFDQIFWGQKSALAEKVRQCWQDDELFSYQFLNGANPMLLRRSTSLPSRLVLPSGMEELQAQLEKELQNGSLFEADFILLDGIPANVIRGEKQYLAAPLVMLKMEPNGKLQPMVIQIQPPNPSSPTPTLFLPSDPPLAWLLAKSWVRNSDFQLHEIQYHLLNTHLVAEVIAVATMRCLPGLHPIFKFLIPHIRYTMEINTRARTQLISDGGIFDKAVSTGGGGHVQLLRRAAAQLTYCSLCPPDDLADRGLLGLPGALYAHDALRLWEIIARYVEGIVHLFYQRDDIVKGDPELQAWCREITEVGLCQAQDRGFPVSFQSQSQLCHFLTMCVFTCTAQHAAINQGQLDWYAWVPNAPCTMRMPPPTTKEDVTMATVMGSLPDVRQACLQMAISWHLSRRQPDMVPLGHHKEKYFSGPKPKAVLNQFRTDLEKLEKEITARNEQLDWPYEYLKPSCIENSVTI
Summary of the method: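 Purified human 12hLO at 150 nM in 25 mM Hepes, 0.01% Triton X-100, pH 7.0, preincubated 15 min at room temperature with compound. Reaction started with 40 uM arachidonic acid, 30 min at room temperature. Hydroperoxide measured by Fe-xylenol orange, 573/405 nm absorbance ratio.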
% is set by controls: 0 for no effect and ±100 for the full control effect; potency is the fitted concentration of half-maximal effect.

Row | SMILES | activity change, negative = inhibition | Potency
1 | O=C(CSc1ncnc2sccc12)c1ccc2c(c1)OCCCO2 | 11.2% (inactive) | 
2 | O=C(c1cc2ccccc2oc1=O)N(Cc1ccccc1)c1cccc([N+](=O)[O-])c1 | -8.8% (inactive) | 
3 | COCCN1C(=O)C(O)=C(C(=O)c2ccc(C)o2)C1c1ccc(O)c(OC)c1 (configuration not stated) |  | 17.8 µM (active)
4 | O=C(OCc1nc2ccccc2o1)c1ccc2ccccc2c1 | 9.47% (inactive) | 
5 | CC1(C)CC(=O)C(CCS(=O)(=O)OCC(F)(F)C(F)F)(CCS(=O)(=O)OCC(F)(F)C(F)F)C(=O)C1 | 2.97% (inactive) | 
6 | O=S1(=O)CC(N2CCN(CCO)CC2)CN1Cc1cn(Cc2cccc(Cl)c2)nn1 (configuration not stated) |  | 7.08 µM (active)
7 | O=C(Nc1ccccc1F)c1ccc2c(c1)n(Cc1ccccc1)c(=O)c1ccnn12 | -8.95% (inactive) | 
8 | Cc1ccc(NC(=O)c2n[nH]c(=O)c3ccccc23)c(C)c1 | -13.1% (inactive) | 
9 | Cc1nccn1-c1ccc(NC(=O)[C@H]2O[C@@H](n3ccc(=O)[nH]c3=O)[C@H](O)[C@@H]2O)cc1 | -15.6% (inactive) | 
10 | Cc1c(S(=O)(=O)N2CCCC2c2cccc(F)c2)cnn1C(F)F (configuration not stated) | 4.32% (inactive) | 
11 | Cc1nnc(SCC(=O)Nc2sc3c(c2C#N)CCCC3)n1CC(C)C | 3.74% (inactive) | 
12 | COc1cc(C2C(C(=O)c3ccco3)=C(O)C(=O)N2c2cc(C)on2)ccc1OCc1ccccc1 (configuration not stated) | -24.9% (inactive) | 
13 | Cc1cccc(NC(=O)CSc2nc(-c3ccco3)cc(C(F)(F)F)n2)c1C | -12.8% (inactive) | 
14 | Cc1cc(OC(C)C(=O)Nc2sc3c(c2C(N)=O)CCCC3)ccc1Cl (configuration not stated) | -6.03% (inactive) | 
15 | CC(=O)C(=Cc1ccc(-c2cccc([N+](=O)[O-])c2)o1)C(C)=O |  | 0.631 µM (active)
16 | COc1ccc(/C=C2/C(=O)OCc3cc(OC)c(OC)cc32)c(OC)c1 | -14.4% (inactive) | 
17 | C[C@]12CCC3=C4CCC(=O)C=C4CC[C@@H]3[C@H]1CC[C@@]2(O)CC#N |  | 19.3 µM (active)
18 | CCN1C(=O)[C@H]2[C@@H](c3ccc(-c4ccc(F)cc4)cc3)N[C@@](Cc3ccccc3)(C(=O)OC)[C@H]2C1=O | -4.83% (inactive) | 
19 | CC(=O)CCC1=C(C)CCCC1(C)C | 65.1% [at 176 µM] (inactive) | 
20 | COCc1ccc(CNC(=O)c2ccc(C#N)cc2)cc1 | -5.14% (inactive) | 
21 | O=C(CCS(=O)(=O)c1ccc2c(c1)CCN2C(=O)C1CC1)Nc1ccc(F)c(F)c1 | -11% (inactive) | 

Row | SMILES | activity change, negative = inhibition | Potency
22 | CC(=O)c1c(C)[nH]c(C(=O)c2oc3ccc(Cl)cc3c2C)c1C | -13.1% (inactive) | 
23 | CCC(CC)C(=O)Nc1cccc(C(=O)N2CCCC2)c1 | 5.32% (inactive) | 
24 | O=C(Cc1ccccc1F)NC(c1ccc2c(c1)CCC2)c1cccs1 (configuration not stated) | -26.6% (inactive) | 
25 | O=C(NCCNC(=O)C1CC1)c1c[nH]c2ccccc12 | 1% (inactive) | 
26 | Cc1ccc([C@H]2N[C@]3(CCCN(Cc4ccccc4)C3=O)[C@H]3C(=O)N(Cc4ccccc4)C(=O)[C@@H]23)cc1 | -20.9% (inactive) | 
27 | Cc1ccnc(-c2cccc([N+](=O)[O-])c2)[n+]1[O-] | -31.8% (inactive) | 
28 | COc1ccccc1C(CNC(=O)CCc1nc(-c2ccsc2)no1)N1CCCC1 (configuration not stated) | 7.59% (inactive) | 
29 | COC(=O)CNC(=O)c1cc2sccc2n1Cc1ccccc1 | 24.8% (inactive) | 
30 | CCc1ccc(-c2nc(SCc3ncc(-c4ccccc4)o3)n[nH]2)cc1 | -7.84% (inactive) | 
31 | Cc1ccc(-n2nnnc2SCc2ncc(-c3ccccc3)o2)cc1 | 40.5% (inactive) | 
32 | COc1cc(/C=C/C2=CC(C)(C)NC(=S)N2)cc(OC)c1OC |  | 44.7 µM (active)
33 | O=C(CSc1nc(-c2ccc(F)cc2)cs1)NC1CCCCC1 | -28.6% (inactive) | 
34 | Cn1c(COc2ccc(Cl)cc2)nnc1SCC(O)COc1ccc(C(C)(C)C)cc1 (configuration not stated) | -24.4% (inactive) | 
35 | CCC1(C)Cc2c(sc3[nH]c(=S)n(Cc4ccccc4)c(=O)c23)CO1 (configuration not stated) |  | 28.2 µM (active)
36 | Nc1nc(COC(=O)c2ccc(OC(F)F)cc2)nc2ccccc12 | 32.2% (inactive) | 
37 | C#CCNC(=O)CC[C@@H]1CNC(=O)[C@@H]2C[C@H](NC(=O)Nc3cccc(Cl)c3)CN12 | -15.5% [at 176 µM] (inactive) | 
38 | COc1cc(C2CC(=O)N3CN(Cc4ccccc4)CSC3=C2C#N)ccc1OCc1ccccc1 (configuration not stated) |  | 14.1 µM (active)
39 | COc1ccc(CCn2c(NC3CCCCC3)nc3c2c(=O)[nH]c(=O)n3C)cc1 | 21.9% (inactive) | 
40 | C=CCNC(=O)O[C@@H]1CC[C@]2(C)C(CC[C@@H](O)[C@H]2CC(=O)N2CCC[C@H]2CO)[C@]1(C)CO (some centres not stated) | 4.47% (inactive) | 
41 | COc1cccc(NC(=O)C2(C#N)CCCC2)c1 | 43.9% (inactive) | 
42 | COc1ccccc1-c1nnc(SCC(N)=O)o1 | -10.9% (inactive) | 

Row | SMILES | activity change, negative = inhibition | Potency
43 | O=C(NN=CC=Cc1ccccc1)C(O)C(O)C(=O)NN=CC=Cc1ccccc1 (configuration not stated) | -0.942% (inactive) | 
44 | COc1cccc(C(=O)Nc2ccc3oc(C)nc3c2)c1 | 16.5% (inactive) | 
45 | Cc1oc(-c2ccccc2)nc1C(=O)NC(C1CC1)C1CC1 | -4.72% (inactive) | 
46 | CCOC(=O)c1c(S(=O)(=O)N2CCCC2)nn(C)c1C |  | 14.1 µM (active)
47 | N#Cc1cccc(NC(=O)O[C@@H]2CO[C@H]3[C@@H]2OC[C@@H]3Nc2nccc(-c3ccccc3)n2)c1 | 8.46% (inactive) | 
48 | CCCCc1ccc(NC(=O)c2cc3c(s2)CCCC3)cc1 | -29.7% (inactive) | 
49 | CSCCC(=O)NCc1ccccc1F |  | inactive
50 | S=C(NCCc1ccc(Cl)cc1)Nc1ccc(Oc2ccccc2)cc1 |  | 17.8 µM (active)
51 | Cc1ccc(NC(=O)CN(C)C(=O)c2nn(-c3ccccc3)c3c2CCC3)cc1 | 20.1% (inactive) | 
52 | O=C(Nc1ccc(S(=O)(=O)Nc2ncccn2)cc1)C12CC3CC(CC(C3)C1)C2 | 1.9% (inactive) | 
53 | CCN(CC)C(=O)C1=C(C)N=C2SC=C(CC(=O)NCc3ccco3)N2C1c1ccccc1F (configuration not stated) | 44.2% (inactive) | 
54 | CC1=C(C(=O)OC(C)C)C(c2ccncc2)c2c(nc(SCc3ccccc3)[nH]c2=O)N1 (configuration not stated) | 3.3% (inactive) | 
55 | Cc1ccc(/C=C/C(=O)c2cc3ccccc3o2)s1 | -33.4% (inactive) | 
56 | O=C(c1ccccc1)c1cccn1CC(=O)N1CCN(c2ccc(F)cc2)CC1 | 439% (inactive) | 
57 | C/C=C/C=C/C(=O)NCc1cccs1 | -25.4% (inactive) | 
58 | COc1cc2c(cc1O)NC(=O)CC2c1cn[nH]c1-c1cc(C)ccc1C (configuration not stated) | 22.7% (inactive) | 
59 | Cc1nn(-c2ccc(C(C)C)cc2)c(C)c1[C@@H]1C=C[C@@H](NC(=O)Nc2ccccc2)C1 | 35% [at 176 µM] (inactive) | 
60 | CC1CCCCN1C(=O)Cn1c(=O)oc2cc(S(=O)(=O)N3CCCCC3)ccc21 (configuration not stated) | 1.67% (inactive) | 
61 | COc1ccc(NC(=O)c2cn(-c3ccccc3)nc2SC)cc1 | -7.47% (inactive) | 
62 | COc1ccc(NC(=O)CN(C)C(=O)c2nc(-c3ccccc3)oc2C)cc1 | -28.5% (inactive) | 
